# Screening results deposited in PubChem by National Center for Advancing Translational Sciences (NCATS).
# Eya2 phos inh: inhibitors of human Eya2 phosphatase activity | O00167 | recombinant Eya2, OMFP fluorescence dephosphorylation (OMFP is methylfluorescein phosphate) | Potency, µM (top dose mostly 76.9 µM), actives largely listed as inhibitors | actives 0.006% (n = 330,000)
#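 Eya2 protein (added as 0.2 uM solution) was preincubated with compound for 10 min at ambient temperature in 50 mM HEPES pH 7.5, 50 mM NaCl, 5 uM MgCl2, 0.05% BSA, 1 mM DTT. OMFP (added at 50 uM) then reacted 10 min; fluorescence read at 485/525 nm.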
# Vif-APOBEC3G blk: Vif-A3G binding inhibition. AID 602310. HeLa A3G-eYFP + Vif (tagged APOBEC3G with the HIV-1 protein that degrades it), YFP fluorescence, overnight. Q9HC16. actives 0.076% (n = 410,000). Potency, µM (top dose mostly 46.1 µM), actives largely listed as inhibitors; also: nearly all actives have a fitted effect of over 60% in size
#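 Read-out is eYFP fluorescence (Ex 488/Em 500-530) from Vif-expressing HeLa A3G-eYFP cells; more signal means A3G escaped Vif-mediated degradation. Cells plated overnight, compound pinned in, incubated overnight at 37 deg C.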
# ASM inhibitor: human S-ASM enzyme inhibition; P17405; placental ASM, HMU-PC fluorogenic substrate, 60 min; Potency, µM (highest dose often 57.5 µM), hits mostly inhibitors; actives 0.006% (n = 340,000)
#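 qHTS format. ASM enzyme prepared from human placenta hydrolyses the fluorogenic substrate HMU-PC0 (9 uM final) over 60 min at 37 °C after a 10 min compound preincubation.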
# Rango dissoc inh: prevents RanGTP from dissociating the Rango-importin beta complex; O95149+P62826; Biochemical FRET Rango-importin beta, RanGTP-induced dissociation; AID 540253; actives 0.071% (n = 340,000); Potency, µM (series often up to 46.1 µM); calls by dose curve; also: nearly all actives have a fitted effect of over 45% in size
#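 Rango (0.1 uM)–importin beta (0.25 uM) complex; RanGTP-RCC1 trigger; 45 min RT; CFP/YFP FRET read.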
# Vif-APOBEC3F blk: Vif-A3F binding inhibition; AID 602313; actives 0.2% (n = 390,000); HeLa A3F-eYFP + Vif (tagged APOBEC3F with the HIV-1 protein that degrades it), YFP fluorescence increase; Potency, µM (titrated, usually from 46.1 µM); also: nearly all actives have a fitted effect of over 65% in size
#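 HeLa cells stably expressing Vif plus C-terminally eYFP-tagged A3F were seeded, incubated overnight at 37 deg C, dosed with compound, incubated overnight again at 37 deg C. Yellow fluorescence (Ex 488/Em 500-530) reported blocked Vif-mediated A3F-eYFP degradation.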
# Rango-impB inh: Rango-importin beta binding inhibition | Q14974 | Potency, µM (top dose mostly 92.2 µM) | actives 0.031% (n = 340,000) | Rango CFP/YFP FRET sensor + importin beta, 45 min | AID 540263; calls by dose curve; also: nearly all actives have a fitted effect of over 15% in size
# Target sequence (Q14974 whole entry, looked up): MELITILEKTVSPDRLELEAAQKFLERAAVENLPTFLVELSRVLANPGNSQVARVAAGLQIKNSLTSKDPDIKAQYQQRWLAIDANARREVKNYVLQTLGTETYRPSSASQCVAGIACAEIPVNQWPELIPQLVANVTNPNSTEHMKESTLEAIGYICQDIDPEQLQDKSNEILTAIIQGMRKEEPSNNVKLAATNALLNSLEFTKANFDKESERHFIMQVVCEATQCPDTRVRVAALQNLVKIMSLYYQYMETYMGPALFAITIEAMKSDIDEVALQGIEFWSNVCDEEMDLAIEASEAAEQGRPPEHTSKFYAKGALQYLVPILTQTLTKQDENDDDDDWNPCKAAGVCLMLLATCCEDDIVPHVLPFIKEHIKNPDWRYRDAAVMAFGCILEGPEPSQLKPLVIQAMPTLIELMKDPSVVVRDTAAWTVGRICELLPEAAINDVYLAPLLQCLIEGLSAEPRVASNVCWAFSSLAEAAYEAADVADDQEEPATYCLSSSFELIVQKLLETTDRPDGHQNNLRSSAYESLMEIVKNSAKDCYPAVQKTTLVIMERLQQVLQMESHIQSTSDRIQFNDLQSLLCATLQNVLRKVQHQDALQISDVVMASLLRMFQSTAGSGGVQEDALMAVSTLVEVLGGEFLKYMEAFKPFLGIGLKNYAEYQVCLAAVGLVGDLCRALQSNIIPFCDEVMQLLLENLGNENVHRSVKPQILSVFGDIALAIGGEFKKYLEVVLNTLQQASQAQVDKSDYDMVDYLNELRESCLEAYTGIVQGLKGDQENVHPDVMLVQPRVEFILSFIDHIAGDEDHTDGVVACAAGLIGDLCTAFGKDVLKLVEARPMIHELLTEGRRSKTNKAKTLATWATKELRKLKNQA
#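 FRET biosensor Rango (snurportin 1 IBB between N-terminal EYFP and C-terminal Cerulean), 50 nM in PBS/1 mM DTT/0.02% Tween-20/0.1% BSA, preincubated 5 min RT with compound; 0.125 microM importin beta added, 45 min RT, CFP/YFP FRET ratio read.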
# Numbers stand for hits; i = inactive; ? = inconclusive; nt = no result shown. Most compounds without a hit are left out; they make up all but 0.34% or so of the library. Unless noted, calls follow the shape of the dose curve; as a rule, active = well fitted curve in the direction sought with a large enough effect; inconclusive = small, poorly fitted or top-dose-only effect, or another doubt; inactive = no such curve, though single readings can be large; an effect the other way counts as inactive or inconclusive.
SMILES,Eya2 phos inh,Vif-APOBEC3G blk,ASM inhibitor,Rango dissoc inh,Vif-APOBEC3F blk,Rango-impB inh
O=C1S/C(=C/c2ccc(N3CCOCC3)o2)C(=O)N1Cc1c(F)cccc1Cl,i,4µM,?,?,?,?
CCc1c(C)nc(SCC(N)=O)c(C#N)c1C,i,i,i,i,i,i
Clc1ccccc1C1CC(c2ccccc2)=Nc2ccccc2N1 (stereo unspecified),i,i,i,i,20µM,i
N#Cc1nc(/C=C/c2ccc(F)cc2)oc1N1CCCCC1,nt,i,nt,nt,i,nt
O=C(N/N=C/c1ccc([N+](=O)[O-])o1)c1sc2ccccc2c1Cl,i,?,i,i,8.9µM,i
Brc1ccccc1C1CC(c2ccccc2)=Nc2ccccc2N1 (stereo unspecified),i,i,i,?,?,?
CCCCCc1cc[n+](CC(=O)c2ccccc2)cc1,nt,i,nt,nt,nt,nt
COc1ccc(-c2oc3ccccc3c(=O)c2OC(C)=O)cc1,i,i,i,?,i,?
COc1ccc(NC(=O)c2sc3nc(C(F)(F)F)cc(C)c3c2N)cc1OC,nt,i,nt,nt,5.6µM,nt
O=C1c2cccc3c([N+](=O)[O-])c(O)cc(c23)C(=O)N1Nc1ccccc1,i,?,i,i,10µM,i
O=C(Nc1ccc(Oc2ccc(NC(=O)Nc3ccccc3Cl)cc2)cc1)Nc1ccccc1Cl,i,i,i,i,11µM,?
COc1ccc(NC(=O)c2sc3nc4c(cc3c2N)CN(Cc2ccccc2)CC4)c(OC)c1,nt,?,nt,nt,11µM,nt
COc1cc2c(NC3CCN(C(C)C)CC3)nc(N3CCCN(C)CC3)nc2cc1OCCOCCN(C)C,nt,i,nt,nt,nt,nt
Cc1cccc(NC(=O)Cn2c(=O)n(CC3CCC(C(=O)NCCc4ccccc4)CC3)c(=O)c3ccccc32)c1C (stereo unspecified),nt,i,nt,nt,i,nt
COc1cccc(NC(=O)c2cnc(SCC(=O)N3CCOCC3)n(C)c2=O)c1,nt,i,nt,nt,i,nt
C[C@]12CCC[C@H](O1)c1c(cc3c(c1O)C(=O)c1c(O)cc(O)cc1C3=O)O2,nt,5.6µM,?,i,8.9µM,i
O=C1S/C(=C\c2ccc(N3CCOCC3)o2)C(=O)N1c1ccccc1,i,4.5µM,i,?,?,?
Cc1c([N+](=O)[O-])cnc2ccccc12,nt,i,nt,nt,nt,nt
COC(=O)c1ccc(C2N=C(c3cccs3)CC(c3ccccc3O)N2)cc1 (stereo unspecified),i,i,i,15µM,i,?
C=CCSc1nnc(C)c(/C=C/Nc2ccc(Cl)cc2)n1,i,?,i,?,25µM,?
COc1cc(C=O)cc(OC)c1[N+](=O)[O-],nt,i,nt,nt,nt,nt
CCOC(=O)C1=C(C)N=C2c3ccccc3C(=O)C2C1c1ccc(Cl)cc1 (stereo unspecified),i,i,?,i,i,i
O=C(Oc1ccc2ccc(=O)oc2c1)c1ccco1,i,i,i,16µM,i,?
CN(C)c1ccc(C=O)cc1Cl,nt,i,nt,nt,nt,nt
CC(=O)N1CCN(/[N+]([O-])=N/Oc2ccc([N+](=O)[O-])cc2[N+](=O)[O-])CC1,nt,i,nt,nt,nt,nt
SMILES,Eya2 phos inh,Vif-APOBEC3G blk,ASM inhibitor,Rango dissoc inh,Vif-APOBEC3F blk,Rango-impB inh
CCn1c2ccccc2c2cc(NC(=O)c3ccc(=O)oc3)ccc21,i,i,i,?,11µM,?
NC(=S)N/N=C/c1ccccc1OC(=O)/C=C/c1ccccc1,i,i,i,i,11µM,i
Cc1ccccc1NCC(=O)N=Nc1c(O)[nH]c2ccc([N+](=O)[O-])cc12,i,5µM,i,i,?,i
COc1ccc(OC)c(NC(=O)c2sc3nc(Cc4ccccc4)cc(C(F)(F)F)c3c2N)c1,i,i,i,i,10µM,?
CCCCNc1c(-c2ccc(SC3CCCCC3)cc2)nc2cnccn12,i,3.2µM,i,?,?,?
O=c1oc2c3c4c(cc2c(C(F)(F)F)c1CCN1CCOCC1)CCCN4CCC3,i,?,i,?,7.9µM,?
CC(C)(C)n1ncc2c(=O)n(Cc3cc(F)ccc3Cl)cnc21,nt,i,nt,nt,nt,nt
OCCCn1c(C2CCCN2c2nc(-c3ccc(Cl)cc3)cs2)nc2cc(Cl)c(N3CCCCC3)cc21 (stereo unspecified),nt,i,i,i,?,?
CC(=O)c1ccc(S(=O)(=O)Nc2cccc(-c3ccc(N4CCCC4)nn3)c2)cc1,nt,i,nt,nt,i,nt
COc1ccccc1/C=c1/[nH]c(=O)/c(=C\c2ccccc2OC)[nH]c1=O,nt,i,nt,nt,nt,nt
O=c1oc2ccccc2cc1-c1nc2ccccc2o1,i,i,i,i,i,?
CCN(CC)c1ccc(/C=C/c2cccc[n+]2C)c(OC)c1,?,7.9µM,i,?,i,?
CC(=O)Oc1c(-c2ccc(Br)o2)oc2ccccc2c1=O,i,i,i,?,13µM,?
O=C(NCc1ccccc1Cl)C1CCN(C(=O)N2CCOc3ccccc32)CC1,nt,i,nt,nt,i,nt
COc1cc(C(=O)NCC(=O)N2CCN(S(=O)(=O)c3cc(C)ccc3C)CC2)cc(OC)c1OC,i,6.3µM,i,?,i,i
O=C1c2ccccc2C(=O)N1Nc1ccccc1,i,i,i,i,i,i
CC(C)ON([C@@H](C(=O)NO)C(C)C)S(=O)(=O)c1ccc(-c2ccccc2)cc1,i,nt,nt,nt,nt,nt
O=C1[C@H](Cc2ccccc2)NC/C=C\C[C@H](c2ccco2)N1Cc1ccccc1,nt,i,nt,nt,nt,nt
OCCCn1c(C2CCCN2c2nc(-c3ccc(F)cc3)cs2)nc2cc(Cl)c(N3CCCCC3)cc21 (stereo unspecified),nt,i,i,?,25µM,i
S=C(NC1CCCCC1)N(CCc1ccccc1)CCc1ccccc1,i,i,i,i,7.1µM,i
CCCCCCCCN1[C@@H](CC(=O)OC)c2ccc(/C=C/C(=O)OC)cc2S1(=O)=O,nt,i,nt,nt,nt,nt
COc1ccc(-c2ccc(C(C)=O)cc2)cc1C1C2C=CCCC2(C)C(=O)N1Cc1ccccc1 (stereo unspecified),nt,i,nt,nt,nt,nt
Cc1cc(N2CCN(c3ccc([N+](=O)[O-])c4cccnc34)CC2)c2ccccc2n1,i,?,i,i,3.5µM,i
Clc1ccccc1Nc1ncnc2c1nc1n2CCCCC1,nt,i,nt,nt,i,nt
O=S1(=O)CCO[C@H]2CCCC[C@@H]2N1Cc1cccc(F)c1,nt,i,nt,nt,nt,nt
SMILES,Eya2 phos inh,Vif-APOBEC3G blk,ASM inhibitor,Rango dissoc inh,Vif-APOBEC3F blk,Rango-impB inh
CCOc1ccc2cc(-c3nnc(Nc4ccccc4F)s3)c(=O)oc2c1,nt,i,nt,nt,?,nt
Cc1ccc(C)c(S(=O)(=O)N2CCN(C(=O)CCNC(=O)c3ccc(Br)cc3)CC2)c1,i,i,i,i,i,i
CCN1CCc2c(sc(-n3cccc3)c2C(CCC(C)C)NC(=O)NCCC(=O)OC)C1 (stereo unspecified),nt,i,nt,nt,i,nt
CC(=O)C[C@H]1c2cc(F)cc(F)c2S(=O)(=O)N1C1CCN(Cc2ccccc2)CC1,nt,i,nt,nt,nt,nt
CC(C)CC(=O)NC(=S)N(Cc1ccccc1)Cc1ccccc1,i,i,i,i,25µM,i
CCOC(=O)N1CCN(/[N+]([O-])=N/Oc2ccc(C(F)(F)F)cc2[N+](=O)[O-])CC1,nt,i,nt,nt,nt,nt
CCN1CCc2c(sc(-n3cccc3)c2C(C)NC(=O)Nc2ccc(C(=O)OC)cc2)C1 (stereo unspecified),nt,?,nt,nt,22µM,nt
